# Laboratory results: paper PMC5540273 (PLoS ONE, 2017)
# System: T1, YSK4
# T1 construct: gene MAP3K19
# Conditions: concentration: 1 μM, replicates: in singlicate; n = 1
# 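Further: KINOMEscan kinase panel screen.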
row,SMILES,%Inh [%]
1,O=C(NCCNc1ccnc(Nc2ccc(F)cc2)n1)Nc1ccc2c(c1)OCO2 [GSK1379882],9
2,O=C(NCc1cccs1)c1cc(C(=O)c2c(Cl)cccc2Cl)c[nH]1 [GW823670],0
3,Cc1ccc(-c2ccc3c(ccc4sc5c(c43)NC[C@@H](C)N=C5N(C)C)n2)cn1,0
4,Cc1cc(Nc2nc(-c3cccc(C)n3)nc3ccccc23)ccn1 [GW872411],0
5,Nc1nc(-c2ccccc2F)c(-c2ccnc3ccccc23)s1 [GW560459],13
6,COc1ccc(-c2cc3c(C)nc(N)nc3n([C@H]3CC[C@H](O)CC3)c2=O)cn1,0
7,OCCCNc1nccc(-c2c(-c3cccc(C(F)(F)F)c3)nn3cc(C(F)(F)F)ccc23)n1 [GW630813],2
8,CN(C)c1cc(-c2ccc3c(N)n[nH]c3c2)nc(N)n1 [GSK2219329],16
9,Cl.c1ccc(Cn2cnc3cc(Nc4ncnc5ccccc45)ccc32)cc1 [GW272142],29
10,Cc1cccc(-c2cc(-c3c[nH]nc3-c3ccccn3)ccn2)c1 [GW679395],36
11,CCC(=O)c1c(-c2ccccc2)c2cc(Cl)ccc2c(=O)n1Cc1cc(S(C)(=O)=O)n(CCC(C)(C)O)n1,0
12,Cc1nnc(-c2ccc(C)c(-c3ccc(C(=O)O)cc3)c2)o1 [GW608005],15
13,COc1cc2nccc(Nc3ccc(OCc4ccc(NC(C)=O)cc4)cc3)c2cc1OC.Cl [GW440135],0
14,COC(=O)c1c(-c2ccccc2)c2cc(Br)ccc2c(=O)n1Cc1ccc(NC(=O)CCC(=O)O)cc1,12
15,Cc1nc(N(C)[C@H]2CN(C(=O)CC#N)CC[C@H]2C)c2cc[nH]c2n1,0
16,COc1cc2ncn(-c3cc(OCc4ccncc4)c(C(N)=O)s3)c2cc1OC [GSK336313],30
17,CCC(=O)c1c(-c2ccccc2)c2cc(Cl)ccc2c(=O)n1Cc1cc(S(C)(=O)=O)n(CC(N)=O)n1,0
18,CCS(=O)c1ccc(-c2coc3ccc(-c4nnc(C)o4)cc23)cc1 (stereo not drawn),15

row,SMILES,%Inh [%]
1,COc1ccc(-c2cc3c(C)nc(N)nc3n([C@H]3CC[C@H](OCCO)CC3)c2=O)cn1,0
2,CC(C)(C)c1ccc(C(=O)Nc2cn3cc(-c4ccccc4)ccc3n2)cc1,21
3,COc1cc(Nc2nccc(N3CCC(NC(=O)C4COc5ccccc5O4)C3)n2)cc(OC)c1OC (stereo not drawn) [GSK1379761],8
4,CN1C(=O)C(Nc2ccccc2)=C(c2ccccc2)C1=O [SB-300079],8
5,COc1ccc(-n2cnc3c(N)ncnc32)cc1 [SKF-97236],34
6,CCc1ccc(-c2ccc3c(c2)-c2nn(C)cc2S(=O)(=O)N3C)cc1,0
7,Cc1ccc(Oc2ccc(Nc3ncnc4cc[nH]c34)cc2C)cn1,14
8,O=C(Nc1n[nH]c2nc(-c3ccccc3)c(Br)cc12)C1CC1 [SB-708998],95.3
9,Cc1ccccc1COc1cc(-n2cnc3cc(Cl)ccc32)sc1C(N)=O [GW813349],10
10,COc1cc(OC)cc(-c2cc3cnc(N)nc3nc2NC(=O)NC(C)(C)C)c1,15
11,COc1cc(Nc2nccc(N3CCC(NC(=O)C(C)c4ccc(Cl)cc4)C3)n2)cc(OC)c1OC (stereo not drawn) [GSK1379757],29
12,CCCC(=O)Nc1n[nH]c2ncc(-c3cccc4ccccc34)cc12 [SB-642057],57
13,COc1ccc(-c2coc3ccc(-c4nnc(SCc5cccc(C#N)c5)o4)cc23)cc1,0
14,Cc1nnc(-c2ccc3ncn(-c4ccc(S(C)=O)cc4)c3c2)o1 (stereo not drawn),21
15,O=C1NC(=O)C(c2ccccc2)=C1Nc1cccc(O)c1 [SB-390534],0
16,Nc1ncnc2c1ncn2-c1cccc2ccccc12 [SKF-97184],23
17,COc1ccc(Nc2nccc(N3CCC(NS(=O)(=O)c4ccc(NC(C)=O)cc4)C3)n2)cc1 (stereo not drawn) [GSK1379729],1
18,COc1cc2ncn(-c3cc(OCc4ccc(S(C)(=O)=O)cc4)c(C(N)=O)s3)c2cc1OC [GW869979],57

# System: ZAK
# Conditions: concentration: 1 μM, replicates: in singlicate; n = 1
row,SMILES,%Inh [%]
1,O=C(NCCNc1ccnc(Nc2ccc(F)cc2)n1)Nc1ccc2c(c1)OCO2 [GSK1379882],100
2,O=C(NCc1cccs1)c1cc(C(=O)c2c(Cl)cccc2Cl)c[nH]1 [GW823670],0
3,Cc1ccc(-c2ccc3c(ccc4sc5c(c43)NC[C@@H](C)N=C5N(C)C)n2)cn1,0
4,Cc1cc(Nc2nc(-c3cccc(C)n3)nc3ccccc23)ccn1 [GW872411],0
5,Nc1nc(-c2ccccc2F)c(-c2ccnc3ccccc23)s1 [GW560459],17
6,COc1ccc(-c2cc3c(C)nc(N)nc3n([C@H]3CC[C@H](O)CC3)c2=O)cn1,0
7,OCCCNc1nccc(-c2c(-c3cccc(C(F)(F)F)c3)nn3cc(C(F)(F)F)ccc23)n1 [GW630813],0
8,CN(C)c1cc(-c2ccc3c(N)n[nH]c3c2)nc(N)n1 [GSK2219329],92.5
9,Cl.c1ccc(Cn2cnc3cc(Nc4ncnc5ccccc45)ccc32)cc1 [GW272142],0
10,Cc1cccc(-c2cc(-c3c[nH]nc3-c3ccccn3)ccn2)c1 [GW679395],0
11,CCC(=O)c1c(-c2ccccc2)c2cc(Cl)ccc2c(=O)n1Cc1cc(S(C)(=O)=O)n(CCC(C)(C)O)n1,27
12,Cc1nnc(-c2ccc(C)c(-c3ccc(C(=O)O)cc3)c2)o1 [GW608005],0
13,COc1cc2nccc(Nc3ccc(OCc4ccc(NC(C)=O)cc4)cc3)c2cc1OC.Cl [GW440135],10
14,COC(=O)c1c(-c2ccccc2)c2cc(Br)ccc2c(=O)n1Cc1ccc(NC(=O)CCC(=O)O)cc1,36
15,Cc1nc(N(C)[C@H]2CN(C(=O)CC#N)CC[C@H]2C)c2cc[nH]c2n1,0
16,COc1cc2ncn(-c3cc(OCc4ccncc4)c(C(N)=O)s3)c2cc1OC [GSK336313],1
17,CCC(=O)c1c(-c2ccccc2)c2cc(Cl)ccc2c(=O)n1Cc1cc(S(C)(=O)=O)n(CC(N)=O)n1,0
18,CCS(=O)c1ccc(-c2coc3ccc(-c4nnc(C)o4)cc23)cc1 (stereo not drawn),8

row,SMILES,%Inh [%]
1,COc1ccc(-c2cc3c(C)nc(N)nc3n([C@H]3CC[C@H](OCCO)CC3)c2=O)cn1,1
2,CC(C)(C)c1ccc(C(=O)Nc2cn3cc(-c4ccccc4)ccc3n2)cc1,14
3,COc1cc(Nc2nccc(N3CCC(NC(=O)C4COc5ccccc5O4)C3)n2)cc(OC)c1OC (stereo not drawn) [GSK1379761],14
4,CN1C(=O)C(Nc2ccccc2)=C(c2ccccc2)C1=O [SB-300079],0
5,COc1ccc(-n2cnc3c(N)ncnc32)cc1 [SKF-97236],15
6,CCc1ccc(-c2ccc3c(c2)-c2nn(C)cc2S(=O)(=O)N3C)cc1,0
7,Cc1ccc(Oc2ccc(Nc3ncnc4cc[nH]c34)cc2C)cn1,5
8,O=C(Nc1n[nH]c2nc(-c3ccccc3)c(Br)cc12)C1CC1 [SB-708998],9
9,Cc1ccccc1COc1cc(-n2cnc3cc(Cl)ccc32)sc1C(N)=O [GW813349],0
10,COc1cc(OC)cc(-c2cc3cnc(N)nc3nc2NC(=O)NC(C)(C)C)c1,15
11,COc1cc(Nc2nccc(N3CCC(NC(=O)C(C)c4ccc(Cl)cc4)C3)n2)cc(OC)c1OC (stereo not drawn) [GSK1379757],0
12,CCCC(=O)Nc1n[nH]c2ncc(-c3cccc4ccccc34)cc12 [SB-642057],54
13,COc1ccc(-c2coc3ccc(-c4nnc(SCc5cccc(C#N)c5)o4)cc23)cc1,23
14,Cc1nnc(-c2ccc3ncn(-c4ccc(S(C)=O)cc4)c3c2)o1 (stereo not drawn),12
15,O=C1NC(=O)C(c2ccccc2)=C1Nc1cccc(O)c1 [SB-390534],8
16,Nc1ncnc2c1ncn2-c1cccc2ccccc12 [SKF-97184],0
17,COc1ccc(Nc2nccc(N3CCC(NS(=O)(=O)c4ccc(NC(C)=O)cc4)C3)n2)cc1 (stereo not drawn) [GSK1379729],24
18,COc1cc2ncn(-c3cc(OCc4ccc(S(C)(=O)=O)cc4)c(C(N)=O)s3)c2cc1OC [GW869979],0
